Measurements as given in the OligoGym collection.

Tests used:
Assay in all cases: pooled miR-30 sensor sort-seq; sequence = guide strand
Details in all cases: shRNA
SYBU = target: SYBU
SYCP2L = target: SYCP2L
SYN3 = target: SYN3
SURF1 = target: SURF1
TAAR8 = target: TAAR8
TACR1 = target: TACR1
TAF3 = target: TAF3
TAC4 = target: TAC4
Also: reference of the scale not given here.

Sequence: TTGCATGAACTTCTGCATCCAC
- sensor-assay potency score (higher = more potent) (SYBU): 0.0297

Sequence: TTGGTCACCAAGTCTGTTGTTT
- sensor-assay potency score (higher = more potent) (SYCP2L): -0.185

Sequence: TAATCTCTGCCATCCTTGCTGT
- sensor-assay potency score (higher = more potent) (SYN3): -0.283

Sequence: TTGATTGTTGTGACTTAGCAAA
- sensor-assay potency score (higher = more potent) (SYCP2L): -1.27

Sequence: TTTGATTCCTTCTTATATCGAG
- sensor-assay potency score (higher = more potent) (SYBU): 0.632

Sequence: TTAAATGGAAACACTAATCTTT
- sensor-assay potency score (higher = more potent) (SYBU): 0.258

Sequence: TTTCTGGATGCGGATGTCGTAC
- sensor-assay potency score (higher = more potent) (SYN3): -1.02

Sequence: TTCCTCAGAGTAACTCTGGTTT
- sensor-assay potency score (higher = more potent) (SURF1): -0.24

Sequence: TTCTATAACACAAATCAGCGAC
- sensor-assay potency score (higher = more potent) (SYCP2L): -0.297

Sequence: TTCACCAACCATTCCAATCGTG
- sensor-assay potency score (higher = more potent) (SYBU): 0.00982

Sequence: TAGGTTTTTCTTCATCTTCTGA
- sensor-assay potency score (higher = more potent) (SYCP2L): -0.679

Sequence: TTTCTTAAACCACAGGTAGGAT
- sensor-assay potency score (higher = more potent) (SURF1): -0.803

Sequence: TTCATGACTTCTTTGTAGCTGA
- sensor-assay potency score (higher = more potent) (SYCP2L): 0.227

Sequence: ATCTTCTATAACACAAATCAGC
- sensor-assay potency score (higher = more potent) (SYCP2L): -1.67

Sequence: TTGATTCCTTCTTATATCGAGA
- sensor-assay potency score (higher = more potent) (SYBU): -0.708

Sequence: TTCTGCATCCACATTGGCGTAG
- sensor-assay potency score (higher = more potent) (SYBU): -0.476

Sequence: TTGTAGACGGAGTAGAGAGAGT
- sensor-assay potency score (higher = more potent) (SYN3): -1.24

Sequence: TTTTGGAGACAACAAGGTCGGC
- sensor-assay potency score (higher = more potent) (SYN3): -0.766

Sequence: TATATAAAAAGTGACACTCTGA
- sensor-assay potency score (higher = more potent) (SYCP2L): -0.257

Sequence: TAAAATCAGCTTCACTACCTGG
- sensor-assay potency score (higher = more potent) (SYBU): -0.495

Sequence: TTATTGATCTGTCAAGACGGTA
- sensor-assay potency score (higher = more potent) (SYCP2L): -0.997

Sequence: TCAGCTTCCACTTCCGACGCTG
- sensor-assay potency score (higher = more potent) (SURF1): 0.863

Sequence: TAGTTGGATCCAATTTTCTGGA
- sensor-assay potency score (higher = more potent) (SYN3): -1.06

Sequence: AATATCTTTATCTTCTCCGTTT
- sensor-assay potency score (higher = more potent) (SYCP2L): -0.529

Sequence: TAATAAGCACTCCAACAGCAAA
- sensor-assay potency score (higher = more potent) (TAAR8): -1.57

Sequence: TCGTTGTGGACAGCATAGGTGA
- sensor-assay potency score (higher = more potent) (TACR1): -1.11

Sequence: TTTCACTTTATCCTTCTCCTTA
- sensor-assay potency score (higher = more potent) (TAF3): 0.0178

Sequence: TGGTCTTGGAGTCACTTCGTGA
- sensor-assay potency score (higher = more potent) (TACR1): -1.54

Sequence: TGAACAGGCTTCTCTTGCCCAG
- sensor-assay potency score (higher = more potent) (TAC4): -1.26

Sequence: TCTGCCTTCTGTGAACAGGCTT
- sensor-assay potency score (higher = more potent) (TAC4): -0.554
